From PubChem BioAssay (Tox21)
Results filed as inconclusive are left out. The source made the active and inactive calls. Unless noted, the call rests on the fitted dose curve; in most records, active means well fitted curve in the direction sought with a large enough effect in the repeat runs; inconclusive means weak or mixed curves; inactive means no such curve, though single readings can be large; an effect the other way counts as inactive or inconclusive.

Key:
[1] = A CellTox Green Cytotoxicity Assay to monitor cytotoxicity in HepG2 cells - 0 hour (AID 1224882); conditions: CellTox Green fluorescence; series mostly up to 76.8 µM; further: nearly all actives have a fitted effect of over 35% in size; further: potency means the concentration at half of the fitted maximal effect
How it was run: (§1)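 HepG2 cells were seeded together with the CellTox Green dye at 600 cells/well, left 5 h at 37 C/5% CO2, then given compounds in DMSO. Fluorescence from dye bound to dead-cell DNA was read repeatedly over 40 h of treatment at 37 C.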

[2] = qHTS RealTime-Glo MT Cell Viability Assay in HepG2 cells - 16 hour (AID 1224885); conditions: RealTime-Glo luminescence; series mostly up to 76.8 µM; further: nearly all actives have a fitted effect of over 50% in size
How it was run: (§2)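 Cell number in HepG2 cultures estimated from NanoLuc luminescence generated by metabolic reduction of a prosubstrate by living cells. The homogeneous, nonlytic format allowed repeated reads at 0, 8, 16, 24, 32 and 40 h of compound exposure.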

[3] = qHTS RealTime-Glo MT Cell Viability Assay in HEK293 cells - 24 hour (AID 1224886); conditions: RealTime-Glo luminescence; series mostly up to 76.8 µM; further: nearly all actives have a fitted effect of over 50% in size; further: potency means the concentration at half of the fitted maximal effect
How it was run: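 Homogeneous bioluminescent viability format in HEK293 cells (600 cells/well). Following 5 h at 37 C/5% CO2, 23 nL compound was pintooled; the signal was measured repeatedly during 40 h incubation.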

[4] = A CellTox Green Cytotoxicity Assay to monitor cytotoxicity in HEK293 cells - 16 hour (AID 1224888); conditions: CellTox Green fluorescence; series mostly up to 76.8 µM; further: nearly all actives have a fitted effect of over 35% in size
How it was run: (§3)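 HEK293 cells premixed with CellTox Green dye were seeded at 600 cells/well and left 5 h at 37 C/5% CO2 before pin transfer of 23 nL compound in DMSO. Fluorescence from dye bound to dead-cell DNA was read during 40 h treatment.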

[5] = qHTS RealTime-Glo MT Cell Viability Assay in HepG2 cells - 0 hour (AID 1224889); conditions: RealTime-Glo luminescence; series mostly up to 76.8 µM; further: nearly all actives have a fitted effect of over 50% in size; further: potency means the concentration at half of the fitted maximal effect
How it was run: as §2

[6] = A CellTox Green Cytotoxicity Assay to monitor cytotoxicity in HepG2 cells - 8 hour (AID 1224890); conditions: CellTox Green fluorescence; series mostly up to 76.8 µM; further: nearly all actives have a fitted effect of over 45% in size; further: potency means the concentration at half of the fitted maximal effect
How it was run: as §1

[7] = qHTS assay to identify small molecule antagonists of the estrogen receptor alpha (ER-alpha) signaling pathway using the BG1 cell line in the presence of 0.1 nM 17-beta-estradiol - cell viability counter screen (AID 1259241); conditions: VM7Luc4E2 (BG1) viability, CellTiter-Fluor protease, 22 h, 0.1 nM estradiol agonist added; series mostly up to 92.4 µM; further: nearly all actives have a fitted effect of over 40% in size
How it was run: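 The cell line endogenously expresses full-length ER-alpha and carries four EREs driving luciferase. Cells are cultured 5 days hormone-free, treated 22 hr with compounds and 0.1 nM estradiol, then viability is read by fluorescence.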

[8] = qHTS assay to identify small molecule antagonists of the androgen receptor (AR) signaling pathway using the MDA cell line in the presence of 0.5 nM R1881 - cell viability counter screen (AID 1259242); conditions: MDA-kb2 viability, CellTiter-Fluor protease fluorescence, 16 h; series mostly up to 92.4 µM; further: nearly all actives have a fitted effect of over 45% in size
How it was run: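 MDA-kb2 cells (human breast carcinoma, stably carrying MMTV-luciferase reporter) were exposed to compounds with 0.5 nM R1881 (final) for 16 hr at 37C, 0% CO2; viability then read as live-cell protease fluorescence (CellTiter-Fluor, 30 min) in the same wells.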

[9] = target: Estrogen receptor (Homo sapiens) (UniProt P03372); assay: qHTS assay to identify small molecule antagonists of the estrogen receptor alpha (ER-alpha) signaling pathway using the BG1 cell line in the presence of 0.1 nM 17-beta-estradiol (AID 1259244); conditions: VM7Luc4E2 (BG1) ERE-luciferase, antagonist mode, 0.1 nM E2, 22 h; series mostly up to 42.5 µM; further: nearly all actives have a fitted effect of over 50% in size
Sequence of Estrogen receptor (Homo sapiens) (P03372 whole entry, looked up): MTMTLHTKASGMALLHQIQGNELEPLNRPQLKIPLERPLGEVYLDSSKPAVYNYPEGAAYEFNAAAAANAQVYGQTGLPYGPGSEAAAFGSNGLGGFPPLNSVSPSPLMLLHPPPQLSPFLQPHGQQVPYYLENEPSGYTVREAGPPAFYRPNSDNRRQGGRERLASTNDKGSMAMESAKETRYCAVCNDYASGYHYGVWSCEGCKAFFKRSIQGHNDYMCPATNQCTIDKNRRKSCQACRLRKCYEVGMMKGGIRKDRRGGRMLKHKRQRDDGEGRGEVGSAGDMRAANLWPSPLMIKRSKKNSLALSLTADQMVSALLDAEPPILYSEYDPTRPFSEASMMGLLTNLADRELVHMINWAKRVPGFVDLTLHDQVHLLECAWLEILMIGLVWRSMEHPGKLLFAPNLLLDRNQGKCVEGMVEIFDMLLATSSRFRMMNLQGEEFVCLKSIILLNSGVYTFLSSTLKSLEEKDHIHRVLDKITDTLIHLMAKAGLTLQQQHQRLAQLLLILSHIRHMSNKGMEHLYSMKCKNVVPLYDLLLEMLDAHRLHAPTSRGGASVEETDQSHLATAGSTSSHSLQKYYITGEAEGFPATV
How it was run: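 VM7Luc4E2 cells (endogenous full-length ER-alpha, stable 4xERE-luciferase) were grown 5 days in phenol red-free medium with charcoal-stripped FBS, then exposed 22 h at 37C to compounds plus 0.1 nM (final) 17beta-estradiol; ONE-Glo luminescence read-out.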

[10] = qHTS assay to identify small molecule HDAC inhibitors (AID 1259364); conditions: HCT-116 HDAC-Glo I/II luminescence, 2 h; series mostly up to 92.4 µM; further: nearly all actives have a fitted effect of over 45% in size; further: potency means the concentration at half of the fitted maximal effect
How it was run: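 Wild-type HCT-116 cells were plated overnight, exposed to compounds for 2 h at 37 °C, then given HDAC-Glo class I/II luminogenic reagent for 30 min at room temperature before luminescence was read.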

[11] = qHTS assay to identify small molecule HDAC inhibitors - cell viability counter screen (AID 1259365); conditions: HCT-116 viability, CellTiter-Glo ATP luminescence, 2 h; series mostly up to 92.4 µM; further: nearly all actives have a fitted effect of over 50% in size
How it was run: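 Viability readout: CellTiter-Glo luminescence. Wild-type HCT-116 cells, 2hr compound treatment following overnight attachment at 37 C.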

[12] = qHTS assay to identify small molecule agonists of the sonic hedgehog signaling (Shh) pathway - cell viability counter screen (AID 1259366); conditions: NIH/3T3 Gli1-Luc viability, CellTiter-Fluor, 24 h; series mostly up to 92.4 µM; further: nearly all actives have a fitted effect of over 50% in size; further: potency means the concentration at half of the fitted maximal effect
How it was run: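 Viability measured fluorometrically (CellTiter-Fluor, 1hr, 37C) in 3T3 Gli1-Luc reporter cells after 23hr compound exposure within a 24hr incubation at 37C/5% CO2.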

[13] = qHTS assay to identify small molecule antagonists of the sonic hedgehog signaling (Shh) pathway - cell viability counter screen (AID 1259367); conditions: NIH/3T3 Gli1-Luc viability, CellTiter-Fluor, 24 h; series mostly up to 92.4 µM; further: nearly all actives have a fitted effect of over 55% in size
How it was run: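 After a 4 hr settling period, 3T3 Gli1-Luc cells were treated with DMSO-dissolved chemicals and conditioned medium, kept 24 hr at 37C in 5% CO2, and assayed for viability by CellTiter-Fluor fluorescence following 1 hr reagent incubation.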

[14] = qHTS assay to identify small molecule agonists of the sonic hedgehog signaling (Shh) pathway (AID 1259368; calls by dose curve; further: nearly all actives have a fitted effect of over 15% in size); conditions: NIH/3T3 Gli1-Luc reporter, luciferase, 24 h, hits give high values; series mostly up to 92.4 µM
How it was run: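 NIH/3T3-derived 3T3Gli1-Luc cells carrying a stably integrated Gli1 response element–firefly luciferase reporter were plated, left 4 hr at 37 C, then given compounds in DMSO for 24 hr. Luminescence was read 30 min after adding luciferase reagent.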

[15] = qHTS assay to identify small molecule antagonists of the sonic hedgehog signaling (Shh) pathway (AID 1259369; calls by dose curve; further: nearly all actives have a fitted effect of over 45% in size; further: potency means the concentration at half of the fitted maximal effect); conditions: NIH/3T3 Gli1-Luc reporter, Shh antagonist, luminescence 24 h; series mostly up to 92.4 µM
How it was run: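 NIH/3T3-derived 3T3Gli1-Luc cells with stably integrated Gli1-Luc reporter were preincubated 4hr at 37 C, then given compounds in DMSO plus Shh conditioned medium and incubated 24hr. Firefly luciferase luminescence read after 30min reagent at room temperature.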

[16] = qHTS RealTime-Glo MT Cell Viability Assay in HEK293 cells - 8 hour (AID 1224887); conditions: RealTime-Glo luminescence; series mostly up to 76.8 µM; further: nearly all actives have a fitted effect of over 50% in size; further: potency means the concentration at half of the fitted maximal effect
How it was run: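 HEK293 cells mixed with RealTime-Glo reagents (NanoLuc plus cell-permeant prosubstrate) at 600 cells/well, preincubated 5 h at 37 C/5% CO2, then given 23 nL compound in DMSO. Nonlytic luminescence from viable cells was read at 0, 8, 16, 24, 32 and 40 h.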

[17] = A CellTox Green Cytotoxicity Assay to monitor cytotoxicity in HepG2 cells - 32 hour (AID 1224883); conditions: CellTox Green fluorescence; series mostly up to 76.8 µM; further: nearly all actives have a fitted effect of over 50% in size; further: potency means the concentration at half of the fitted maximal effect
How it was run: as §1

[18] = A CellTox Green Cytotoxicity Assay to monitor cytotoxicity in HEK293 cells - 8 hour (AID 1224884); conditions: CellTox Green fluorescence; series mostly up to 76.8 µM; further: nearly all actives have a fitted effect of over 35% in size
How it was run: as §3

[19] = qHTS assay to identify small molecule phospholipidosis (PLD) inducers (AID 1259344; active means well fitted curve in the direction sought with a large enough effect; an effect the other way counts as inactive or inconclusive); conditions: HepG2 phospholipidosis, LipidTOX Red imaging, 24 h; series mostly up to 38.3 µM
How it was run: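 HepG2 cells grown on collagen I take up LipidTOX Red while exposed to compound for 24 h; after fixation they are imaged at 20x and pit metrics are extracted.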

[20] = target: Androgen receptor (Homo sapiens) (UniProt P10275); assay: qHTS assay to identify small molecule antagonists of the androgen receptor (AR) signaling pathway using the MDA cell line in the presence of 0.5 nM R1881 (AID 1259243); conditions: MDA-kb2 MMTV-luciferase, R1881 0.5 nM, 16 h; series mostly up to 42.5 µM; further: nearly all actives have a fitted effect of over 50% in size; further: potency means the concentration at half of the fitted maximal effect
Sequence of Androgen receptor (Homo sapiens) (P10275 whole entry, looked up): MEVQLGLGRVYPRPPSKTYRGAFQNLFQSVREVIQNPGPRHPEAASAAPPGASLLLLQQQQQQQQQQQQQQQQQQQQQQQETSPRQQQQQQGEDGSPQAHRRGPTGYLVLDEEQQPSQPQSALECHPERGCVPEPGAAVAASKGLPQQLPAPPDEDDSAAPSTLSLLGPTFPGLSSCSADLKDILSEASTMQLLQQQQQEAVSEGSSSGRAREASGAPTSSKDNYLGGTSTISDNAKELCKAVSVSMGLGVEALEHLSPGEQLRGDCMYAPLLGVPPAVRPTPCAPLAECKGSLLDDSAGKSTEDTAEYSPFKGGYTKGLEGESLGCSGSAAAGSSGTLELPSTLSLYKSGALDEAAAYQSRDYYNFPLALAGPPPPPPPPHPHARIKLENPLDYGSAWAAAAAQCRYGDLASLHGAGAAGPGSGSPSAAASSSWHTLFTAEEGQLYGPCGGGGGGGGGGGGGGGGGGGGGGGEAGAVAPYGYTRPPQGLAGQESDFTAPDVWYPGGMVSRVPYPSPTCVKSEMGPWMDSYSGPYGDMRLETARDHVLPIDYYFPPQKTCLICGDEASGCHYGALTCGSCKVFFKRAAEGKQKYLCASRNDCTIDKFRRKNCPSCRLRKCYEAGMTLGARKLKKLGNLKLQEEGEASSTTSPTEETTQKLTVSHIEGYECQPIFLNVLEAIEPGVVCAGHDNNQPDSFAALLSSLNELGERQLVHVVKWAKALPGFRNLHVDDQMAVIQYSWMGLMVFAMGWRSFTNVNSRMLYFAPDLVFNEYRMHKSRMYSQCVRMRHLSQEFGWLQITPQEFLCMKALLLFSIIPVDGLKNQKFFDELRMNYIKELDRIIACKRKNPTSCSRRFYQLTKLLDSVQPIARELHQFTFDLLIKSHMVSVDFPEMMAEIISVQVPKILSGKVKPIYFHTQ
How it was run: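 MDA-kb2 human breast carcinoma cells carrying an MMTV-luciferase reporter (AR- and GR-responsive) were plated, rested 5 hr at 37C, dosed with compounds, then stimulated with 0.5 nM R1881 (final) for 16 hr; luminescence was read after ONE-Glo.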
On the % scale 0 is the no-effect control and ±100 the full control effect.

O=C(OCCc1ccccc1)c1ccccc1
active: Potency [10] 9.69 µM
inactive: Potency [1] | Potency [2] | Potency [3] | Potency [4] | Potency [5] | Potency [6] | Potency [7] | Potency [8] | Potency [9] | Potency [11] | Potency [12] | Potency [13] | outcome [14] | Potency [15]

CCCCCCCCCCCCCCCCCCOS(=O)(=O)O
inactive: Potency [1] | Potency [2] | Potency [16] | Potency [5] | Potency [8] | Potency [10] | Potency [11] | Potency [13] | outcome [14] | Potency [15]

O=C(O)c1ccc(-n2nc(-c3ccccc3O)nc2-c2ccccc2O)cc1
inactive: Potency [17] | Potency [18] | Potency [2] | Potency [3] | Potency [16] | Potency [4] | Potency [5] | Potency [7] | Potency [8] | PLD induction [19] -4.07% [at 1.53 µM] | Potency [10] | Potency [11] | Potency [12] | Potency [13] | outcome [14]

O=C1OC(=O)C2C3C=CC(C3)C12 (stereo not given)
inactive: Potency [1] | Potency [2] | Potency [3] | Potency [16] | Potency [5] | Potency [6] | Potency [7] | Potency [8] | Potency [10] | Potency [11] | outcome [14] | Potency [15]

CCc1c(C(=O)NN2CCCCC2)nn(-c2ccc(Cl)cc2Cl)c1-c1ccc(Br)cc1
inactive: Potency [1] | Potency [18] | Potency [3] | Potency [5] | Potency [6] | Potency [7] | Potency [8] | Potency [9] | Potency [10] | Potency [11] | Potency [13] | outcome [14] | Potency [15]

CNCCCCOc1ccccc1Cc1ccccc1
inactive: Potency [18] | Potency [5] | Potency [9] | Potency [10] | Potency [11] | outcome [14]
active: Potency [17] 21.3 µM | Potency [3] 21.3 µM | Potency [6] 21.3 µM | Potency [12] 33.5 µM | Potency [15] 10.6 µM

COC(=O)C1=C(C)NC(COC(N)=O)=C(C(=O)OC(C)C)C1c1cccc(Cl)c1Cl (stereo not given)
inactive: Potency [1] | Potency [18] | Potency [4] | Potency [6] | Potency [8] | Potency [20] | Potency [9] | PLD induction [19] -2.54% [at 7.66 µM] | Potency [10] | Potency [11] | Potency [12] | outcome [14]
active: Potency [3] 26.8 µM | Potency [5] 1.9 µM

CCN(CC)CCOC(=O)C(Cc1cccc2ccccc12)CC1CCCO1 (stereo not given)
inactive: Potency [17] | Potency [18] | Potency [2] | Potency [16] | Potency [4] | Potency [5] | Potency [7] | Potency [8] | Potency [19] | Potency [10] | Potency [11] | Potency [12] | Potency [13] | outcome [14] | Potency [15]

Cc1cccc(Nc2ccccc2)c1
active: Potency [6] 49 µM | Potency [20] 24.3 µM
inactive: Potency [1] | Potency [18] | Potency [4] | Potency [5] | Potency [8] | Potency [10] | Potency [11] | Potency [12] | outcome [14] | Potency [15]

CCCNCC(O)COc1ccccc1C(=O)CCc1ccccc1 (stereo not given)
active: Potency [3] 2.13 µM | Potency [16] 2.13 µM | Potency [15] 4.73 µM
inactive: Potency [1] | Potency [2] | Potency [4] | Potency [5] | Potency [6] | Potency [7] | Potency [8] | Potency [10] | Potency [11] | Potency [13] | outcome [14]

N=c1ccn2c(n1)O[C@H]1[C@H](O)[C@@H](CO)O[C@H]12
inactive: Potency [1] | Potency [2] | Potency [3] | Potency [16] | Potency [4] | Potency [5] | Potency [6] | Potency [7] | Potency [8] | Potency [9] | Potency [19] | Potency [10] | Potency [11] | Potency [12] | Potency [13] | outcome [14] | Potency [15]

COC(=O)c1ccc(I)cc1S(=O)(=O)NC(=O)Nc1nc(C)nc(OC)n1
inactive: Potency [1] | Potency [18] | Potency [16] | Potency [4] | Potency [5] | Potency [6] | Potency [7] | Potency [8] | Potency [10] | Potency [11] | Potency [13] | outcome [14] | Potency [15]

O=C(NCC1CN(c2ccc(N3CCOCC3=O)cc2)C(=O)O1)c1ccc(Cl)s1 (stereo not given)
inactive: Potency [18] | Potency [2] | Potency [16] | Potency [4] | Potency [5] | Potency [7] | Potency [8] | Potency [11] | Potency [13] | outcome [14] | Potency [15]

C[N+]1(C)CCC(OC(=O)C(O)(c2ccccc2)C2CCCC2)C1 (stereo not given)
active: Potency [1] 26.8 µM
inactive: Potency [5] | Potency [6] | Potency [7] | Potency [8] | Potency [9] | Potency [19] | Potency [10] | Potency [11] | Potency [12] | Potency [13] | outcome [14] | Potency [15]

CCN(CC)CCOC(=O)C(c1ccccc1)C1CCCCC1 (stereo not given)
active: Potency [15] 15 µM
inactive: Potency [1] | Potency [18] | Potency [5] | Potency [8] | Potency [9] | Potency [19] | Potency [10] | Potency [11] | outcome [14]
